Out of some 5,500 compounds screened, about 2,000 (36%) were called active. Roughly 18% stayed inconclusive and do not appear here. No stated cut-off is given here; in the data, active means normalized growth mostly below about 0.91 (no sharp cut-off); inconclusive means no clear call, values can overlap the other calls; inactive means mostly above about 0.92. Some of the results follow.
Assay: chemical genetic growth profiling, strain panel (AID 1159580);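 further: tested at 20 µM; growth read once vehicle control cultures reached saturation at 30 °C; 1 = growth at the plate median or of vehicle wells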
Conditions: growth OD
[1] = S. cerevisiae deletion strains, locus YAL013W, strain DEP1, stronger effect = lower value
[2] = S. cerevisiae deletion strains, locus YBR021W, strain FUR4, stronger effect = lower value
[3] = S. cerevisiae deletion strains, locus YBR229C, strain ROT2, stronger effect = lower value
[4] = S. cerevisiae deletion strains, locus YCL029C, strain bik1, stronger effect = lower value
[5] = S. cerevisiae deletion strains, locus YDL035C, strain GPR1, stronger effect = lower value
[6] = S. cerevisiae deletion strains, locus YDL074C, strain BRE1, stronger effect = lower value
[7] = S. cerevisiae deletion strains, locus YDL101C, strain DUN1, stronger effect = lower value
[8] = S. cerevisiae deletion strains, locus YDL185W, strain tfp1, stronger effect = lower value
[9] = S. cerevisiae deletion strains, locus YDL192W, strain arf1, stronger effect = lower value
[10] = S. cerevisiae deletion strains, locus YDR101C, strain arx1, stronger effect = lower value
[11] = S. cerevisiae deletion strains, locus YDR162C, strain NBP2, stronger effect = lower value
[12] = S. cerevisiae deletion strains, locus YDR318W, strain mcm21, stronger effect = lower value
[13] = S. cerevisiae deletion strains, locus YDR388W, stronger effect = lower value
[14] = S. cerevisiae deletion strains, locus YDR502C, strain sam2, stronger effect = lower value
[15] = S. cerevisiae deletion strains, locus YEL061C, strain CIN8, stronger effect = lower value
[16] = S. cerevisiae deletion strains, locus YER110C, stronger effect = lower value
[17] = S. cerevisiae deletion strains, locus YER155C, strain BEM2, stronger effect = lower value
[18] = S. cerevisiae deletion strains, locus YER167W, strain BCK2, stronger effect = lower value
[19] = S. cerevisiae deletion strains, locus YGL078C, strain dbp3, stronger effect = lower value
[20] = S. cerevisiae deletion strains, locus YGL086W, strain mad1, stronger effect = lower value
[21] = S. cerevisiae deletion strains, locus YGL248W, strain PDE1, stronger effect = lower value
[22] = S. cerevisiae deletion strains, locus YGR135W, strain pre9, stronger effect = lower value
[23] = S. cerevisiae deletion strains, locus YGR252W, strain gcn5, stronger effect = lower value
[24] = S. cerevisiae deletion strains, locus YHR030C, strain SLT2, stronger effect = lower value
[25] = S. cerevisiae deletion strains, locus YHR079C, strain IRE1 (second series), stronger effect = lower value
[26] = S. cerevisiae deletion strains, locus YHR094C, strain hxt1, stronger effect = lower value
[27] = S. cerevisiae deletion strains, locus YHR129C, strain ARP1, stronger effect = lower value
[28] = S. cerevisiae deletion strains, locus YHR200W, strain rpn10, stronger effect = lower value
[29] = S. cerevisiae deletion strains, locus YIL066C, strain RNR3, stronger effect = lower value
[30] = S. cerevisiae deletion strains, locus YIL073C, strain SPO22, stronger effect = lower value
[31] = S. cerevisiae deletion strains, locus YIL125W, strain kgd1, stronger effect = lower value
[32] = S. cerevisiae deletion strains, locus YIR030C, strain dcg1, stronger effect = lower value
[33] = S. cerevisiae deletion strains, locus YJL095W, strain BCK1, stronger effect = lower value
[34] = S. cerevisiae deletion strains, locus YJL134W, strain LCB3, stronger effect = lower value
[35] = S. cerevisiae deletion strains, locus YJL168C, strain set2, stronger effect = lower value
[36] = S. cerevisiae deletion strains, locus YJL187C, strain SWE1 (second series), stronger effect = lower value
[37] = S. cerevisiae deletion strains, locus YJR043C, strain POL32, stronger effect = lower value
[38] = S. cerevisiae deletion strains, locus YKL068W, stronger effect = lower value
[39] = S. cerevisiae deletion strains, locus YKR001C, strain vps1, stronger effect = lower value
[40] = S. cerevisiae deletion strains, locus YLR039C, strain RIC1, stronger effect = lower value
[41] = S. cerevisiae deletion strains, locus YLR058C, strain SHM2, stronger effect = lower value
[42] = S. cerevisiae deletion strains, locus YLR102C, strain apc9, stronger effect = lower value
[43] = S. cerevisiae deletion strains, locus YLR262C, strain YPT6, stronger effect = lower value
[44] = S. cerevisiae deletion strains, locus YLR268W, strain sec22, stronger effect = lower value
[45] = S. cerevisiae deletion strains, locus YLR330W, strain CHS5, stronger effect = lower value
[46] = S. cerevisiae deletion strains, locus YLR342W, strain FKS1 (second series), stronger effect = lower value
[47] = S. cerevisiae deletion strains, locus YLR371W, strain rom2, stronger effect = lower value
[48] = S. cerevisiae deletion strains, locus YLR418C, strain cdc73, stronger effect = lower value
[49] = S. cerevisiae deletion strains, locus YML016C, strain PPZ1, stronger effect = lower value
[50] = S. cerevisiae deletion strains, locus YML032C, strain rad52, stronger effect = lower value
[51] = S. cerevisiae deletion strains, locus YML124C, strain tub3, stronger effect = lower value
[52] = S. cerevisiae deletion strains, locus YMR078C, strain ctf18, stronger effect = lower value
[53] = S. cerevisiae deletion strains, locus YMR223W, strain ubp8, stronger effect = lower value
[54] = S. cerevisiae deletion strains, locus YMR307W, strain GAS1, stronger effect = lower value
[55] = S. cerevisiae deletion strains, locus YNL067W, strain RPL9B, stronger effect = lower value
[56] = S. cerevisiae deletion strains, locus YNL153C, strain GIM3, stronger effect = lower value
[57] = S. cerevisiae deletion strains, locus YNL233W, strain BNI4, stronger effect = lower value
[58] = S. cerevisiae deletion strains, locus YNL250W, strain rad50, stronger effect = lower value
[59] = S. cerevisiae deletion strains, locus YNL271C, strain bni1, stronger effect = lower value
[60] = S. cerevisiae deletion strains, locus YNL298W, strain CLA4, stronger effect = lower value
[61] = S. cerevisiae deletion strains, locus YNL307C, strain MCK1, stronger effect = lower value
[62] = S. cerevisiae deletion strains, locus YNL322C, strain KRE1, stronger effect = lower value
[63] = S. cerevisiae deletion strains, locus YNR052C, strain pop2, stronger effect = lower value
[64] = S. cerevisiae deletion strains, locus YOL012C, strain htz1
[65] = S. cerevisiae deletion strains, locus YOL147C, strain pex11, stronger effect = lower value
[66] = S. cerevisiae deletion strains, locus YOR061W, strain CKA2, stronger effect = lower value
[67] = S. cerevisiae deletion strains, locus YOR069W, strain VPS5, stronger effect = lower value
[68] = S. cerevisiae deletion strains, locus YOR136W, strain idh2, stronger effect = lower value
[69] = S. cerevisiae deletion strains, locus YOR144C, strain elg1, stronger effect = lower value
[70] = S. cerevisiae deletion strains, locus YOR184W, strain ser1, stronger effect = lower value
[71] = S. cerevisiae deletion strains, locus YOR316C, strain cot1, stronger effect = lower value
[72] = S. cerevisiae deletion strains, locus YPR119W, strain clb2, stronger effect = lower value
[73] = S. cerevisiae deletion strains, locus YPR141C, strain kar3, stronger effect = lower value
[74] = S. cerevisiae deletion strains, locus YPR163C, strain tif3, stronger effect = lower value
[75] = S. cerevisiae deletion strains, locus YPR167C, strain met16, stronger effect = lower value
[76] = S. cerevisiae deletion strains, strain wtn01, stronger effect = lower value

Measured: normalized growth

COC(=O)[C@]1(C)CC[C@]2(C)CC[C@]3(C)C4=CCc5c(cc(O)c(O)c5C)[C@]4(C)CC[C@@]3(C)C2C1 (stereo not given in full)
inactive: [1] 0.992 | [2] 0.985 | [3] 0.989 | [4] 0.98 | [5] 0.968 | [6] 0.915 | [7] 0.975 | S. cerevisiae deletion strains, locus YDL134C, strain PPH21, stronger effect = lower value 1.01 | [8] 0.984 | [9] 0.968 | [10] 0.947 | [11] 0.992 | [12] 0.994 | [13] 0.983 | [14] 0.961 | [15] 0.991 | [16] 0.978 | [17] 0.992 | [18] 0.992 | [19] 0.981 | [20] 0.94 | [21] 0.985 | S. cerevisiae deletion strains, locus YGR078C, strain PAC10, stronger effect = lower value 0.971 | [22] 0.99 | [23] 1.09 | [24] 0.994 | [25] 0.982 | [26] 0.978 | [27] 0.962 | [28] 0.986 | [29] 0.969 | [30] 0.983 | [31] 0.975 | [32] 0.982 | [33] 0.958 | [34] 0.991 | [35] 0.978 | [36] 0.961 | [37] 0.989 | S. cerevisiae deletion strains, locus YKL009W, strain mrt4, stronger effect = lower value 1.03 | [38] 0.977 | S. cerevisiae deletion strains, locus YKL085W, strain MDH1 (second series), stronger effect = lower value 0.977 | S. cerevisiae deletion strains, locus YKL085W, strain MDH1, stronger effect = lower value 0.977 | [39] 0.937 | [40] 0.945 | [41] 0.983 | [42] 0.984 | [43] 0.938 | [44] 0.939 | [45] 0.988 | [46] 0.953 | [47] 0.955 | [49] 0.982 | [50] 1.01 | [51] 0.98 | [52] 0.958 | [53] 0.984 | S. cerevisiae deletion strains, locus YMR263W, strain SAP30, stronger effect = lower value 0.998 | [54] 0.954 | [55] 0.998 | [56] 0.973 | [57] 0.951 | [58] 0.977 | [59] 0.979 | [60] 1.01 | [61] 0.962 | [62] 0.993 | [63] 0.985 | [64] 1.1 | [65] 0.998 | [66] 0.981 | [67] 0.984 | [68] 0.966 | [69] 0.973 | [70] 0.902 | [71] 0.983 | [72] 0.971 | [73] 0.968 | [74] 0.968 | [75] 0.976 | [76] 0.929
active: [48] 0.802

CC(=O)OCC1(C)CCC2(C)CCC3(C)C4=CCc5c(cc(OC(C)=O)c(OC(C)=O)c5C)C4(C)CCC3(C)C2C1 (stereo not given)
inactive: [1] 1.01 | [2] 0.994 | [3] 1.02 | [4] 1.01 | [5] 1.02 | [6] 1.04 | [7] 1.02 | [8] 1.01 | [9] 1.01 | [10] 0.974 | [11] 1.04 | [12] 1.01 | [13] 0.997 | [14] 0.984 | [15] 1.01 | [16] 0.999 | [17] 1.01 | [18] 1 | [19] 1 | [20] 0.998 | [21] 1.04 | [22] 1 | [23] 0.992 | [24] 1.02 | [25] 1 | [26] 1.02 | [27] 1.02 | [28] 1.01 | [29] 1.02 | [30] 1.02 | [31] 1 | [32] 1 | [33] 1.04 | [34] 1.01 | [35] 1.01 | [36] 1.02 | [37] 1.02 | [38] 1.01 | [39] 0.997 | [40] 1.03 | [41] 1.02 | [42] 1 | [43] 1.07 | [44] 1 | [45] 1.01 | [46] 1.01 | [47] 1.01 | [48] 1.07 | [49] 1.02 | [50] 1 | [51] 0.997 | [52] 1.01 | [53] 1.01 | [54] 1.07 | [55] 1.03 | S. cerevisiae deletion strains, locus YNL128W, strain TEP1, stronger effect = lower value 1.01 | [56] 1.02 | [57] 1.03 | [58] 1 | [59] 0.999 | [60] 1 | [61] 1 | [62] 1.02 | [63] 1.01 | [64] 1.15 | [65] 0.993 | [66] 1.02 | [67] 1.01 | [68] 0.998 | [69] 0.994 | [70] 1.04 | [71] 1 | [72] 1 | [73] 1.01 | [74] 1.02 | [75] 1 | [76] 1.03 | S. cerevisiae strains, strain wild type, stronger effect = lower value 0.992

Reference: PubChem BioAssay AID1159580 (chemical genetic matrix, 2015)
